HT1080-NT tox – qHTS for induction of synthetic lethality in tumor cells producing 2HG: qHTS for the HT-1080-NT fibrosarcoma cell line | Potency, µM (top dose mostly 46.1 µM), most hits filed as cytotoxic | HT-1080-NT fibrosarcoma viability, CellTiter-Glo ATP luminescence, 48 h | AID 686970, 2013 | hit rate 1.6% among 360,000;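 note: NT is the 2HG producing partner of a matched IDH1 knockdown line; nearly all actives have a fitted effect of over 55% in size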
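HT-1080-NT; 750 cells/well; 5% FBS RPMI; 48 h compound, 37 degrees C; CellTiter-Glo luminescence; curve fitting and curve-class assignment.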
HT1080 IDH1KD tx – qHTS for induction of synthetic lethality in tumor cells producing 2HG: qHTS for the HT-1080-IDH1KD cell line; HT-1080 IDH1 knockdown viability, ATP luminescence, 48 h; Potency, µM (titrated, usually from 46.1 µM), most hits filed as cytotoxic; hit rate 2% among 360,000
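IDH1KD HT-1080 cells, 750/well, RPMI + 5% FBS; compound pinned after 2 h settling; 48 h, 37 °C; CellTiter-Glo luminescence; % activity normalised to DMSO and no-cell wells; curves fitted, classed by r2 and efficacy.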
IL1B secr inh – qHTS for Inhibitors of Inflammasome Signaling: IL-1-beta AlphaLISA Primary Screen. hit rate 4.7% among 360,000. THP-1 LPS/ATP IL-1B secretion, AlphaLISA, 16 h; hits give low values. activity change, % at 57.5 µM; in the data active = activity change below about -50%; inconclusive = mostly about -30% to -49%
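THP-1 cells pretreated 1 hr with compounds (up to 57.5 uM final), then stimulated with LPS (250 ng/mL final) plus ATP (1.25 mM final); secreted IL-1B measured by AlphaLISA after 16 hr, decreased signal indicating inhibition.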
KB-3-1 tox – qHTS assay for MDR1-selective chemotherapeutics: Primary screen using the parental adenocarcinoma cell KB-3-1; Potency, µM (doses to about 46.1 µM), usual class: cytotoxic; hit rate 1.4% among 400,000; AID 1347075, 2019; KB-3-1 viability, CellTiter-Glo ATP luminescence, 72 h; note: nearly all actives have a fitted effect of over 60% in size
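Cytotoxicity in the drug-sensitive parental line KB-3-1 was scored as loss of CellTiter-Glo luminescence following 72 h incubation with compound. Values come from curve fitting of normalized concentration-response data.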
KB-V1 MDR tox – qHTS assay for MDR1-selective chemotherapeutics: Primary screen using the drug-selected MDR subline cells KB-V1 | hit rate 3.4% among 400,000 | Potency, µM (series often up to 46.1 µM), most hits filed as cytotoxic | AID 1347076, 2019 | KB-V1 MDR cells viability, CellTiter-Glo, 72 h; note: nearly all actives have a fitted effect of over 60% in size
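Readout: CellTiter-Glo luminescence, 10 min after addition. Cells: KB-V1 MDR subline, 72 h at 37 degrees C with compound. Analysis: corrected, normalized data fitted to concentration-effect curves.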
Each line names hits and unclear results; the compound was inactive in the other large screens. Hits are enriched below; roughly 8.8% of the tested compounds scored in any of these assays. Unless noted, calls come from the whole dose curve; as a rule, active = well fitted curve in the direction sought with a large enough effect; inconclusive = small, poorly fitted or top-dose-only effect, or another doubt; inactive = no such curve, though single readings can be large; an effect the other way counts as inactive or inconclusive.

CN1C(=O)/C(=N\OC(=O)c2cccc3ccccc23)c2ccccc21	HT1080-NT tox 13µM, HT1080 IDH1KD tx inconclusive, IL1B secr inh -100
CN[C@H]1C[C@H]2c3[nH]c4ccc(-c5cccc(C)c5)cc4c3CCN2C[C@H]1[C@H](C)O	HT1080-NT tox 16µM, HT1080 IDH1KD tx inconclusive, IL1B secr inh inconclusive, KB-3-1 tox inconclusive
C=CCN(CC=C)C(=S)NC(=O)c1ccc(OC)c(Br)c1	HT1080-NT tox inconclusive, HT1080 IDH1KD tx 3.16µM, KB-3-1 tox inconclusive, KB-V1 MDR tox inconclusive
CC[C@H](C)[C@H]1CNC(=S)N1CC1CCN(CC)CC1	HT1080-NT tox inconclusive
COC(=O)[C@@]1(Sc2ccc(C)cc2)CC(=O)N(C(=O)c2ccccc2)[C@@H]1c1ccccc1	KB-V1 MDR tox inconclusive
NC(=O)C1CCN(CC(=O)Nc2ccccc2Sc2ccc(Cl)cc2)CC1	IL1B secr inh inconclusive
CC1(C(=O)NS(=O)(=O)Cc2ccccc2C(F)(F)F)CCN1C(=O)Cc1ccccc1 (stereo not given)	none
COc1ccc(Nc2nc(N)nc(CN3CCOCC3)n2)cc1	none
CC(C)(C)OC(=O)N1CSC[C@H]1C(=O)NC[C@H](CC(=O)O)c1ccc(Cl)cc1	none
CCCc1[nH]n(-c2nc3ccccc3s2)c(=O)c1C=NCC(C)C	IL1B secr inh -58
COc1ccc(CC(=O)Nc2c(C(=O)Nc3ccccc3F)oc3ccccc23)cc1	none (no result: HT1080-NT tox, HT1080 IDH1KD tx, IL1B secr inh)
COCCCN(C(=O)c1ccco1)c1nc(-c2ccc(OC)cc2)cs1	KB-V1 MDR tox inconclusive
O=C(Nc1ccnn1C1CCN(CCCC2CCCC2)CC1)c1ccccc1Cl	HT1080-NT tox inconclusive, IL1B secr inh inconclusive
CCN1C(=O)[C@H]2[C@@H](c3ccc(-c4cccc(Cl)c4)cc3)N[C@@](CC(C)C)(C(=O)OC)[C@H]2C1=O	KB-3-1 tox inconclusive, KB-V1 MDR tox inconclusive
COc1ccc(NS(=O)(=O)c2cc(NC(=O)COc3ccc(OC)cc3)ccc2N2CCOCC2)cc1	KB-V1 MDR tox 2.3µM
CCc1ccc(C(C)NC(=O)C2(C)CC2(Br)Br)cc1 (stereo not given)	IL1B secr inh -60.7
COc1cc(NC(=O)c2cccs2)c(OC)cc1NC(=O)Cc1ccccc1	IL1B secr inh -54, KB-V1 MDR tox inconclusive
OCc1cc(-c2ccc(Cl)c(Cl)c2)on1	none
Cc1nc(N2CCN(C(=O)c3ccco3)CC2)c2c3c(sc2n1)CCCC3	HT1080-NT tox inconclusive, HT1080 IDH1KD tx inconclusive, KB-V1 MDR tox 20.6µM
CCCCc1ccc(CC(=O)NO)cc1	none (no result: HT1080-NT tox, HT1080 IDH1KD tx, IL1B secr inh)
COc1ccc(/C=C2\CCC(C3CCCC3)C2=O)c(OC)c1 (stereo not given)	none
CC(C)(C)CC(C)(C)NC(=O)CSCC(=O)Nc1ccc2ccccc2c1	HT1080-NT tox 16µM, IL1B secr inh -94
Cn1cnnc1Sc1nc([N+](=O)[O-])nn1C	none
CC(=O)Oc1ccc(Cn2c(C)c(C(=O)N(C)Cc3ccc(F)cc3)sc2=O)cc1	KB-3-1 tox inconclusive, KB-V1 MDR tox inconclusive
CCCOc1ccc(C2C3=C(Nc4nc(N)[nH]c(=O)c42)c2ccccc2C3=O)cc1 (stereo not given)	IL1B secr inh -54.9, KB-3-1 tox inconclusive
CC(C)NC(=O)N(C)C[C@@H]1OCc2cn(nn2)CCCC(=O)N([C@H](C)CO)C[C@H]1C	KB-V1 MDR tox inconclusive
CCc1ccccc1NC(=S)N(CCN(C)C)C(C)c1ccccn1 (stereo not given)	none
CC(O)CNc1nc2c(c(=O)n(C)c(=O)n2C)n1Cc1cccc(Br)c1 (stereo not given)	KB-3-1 tox inconclusive, KB-V1 MDR tox 15µM
Cc1ccc(N2CCN(C(=O)c3cn(C)c4ccc(S(=O)(=O)N(C)C5CCCCC5)cc4c3=O)CC2C)cc1 (stereo not given)	KB-3-1 tox inconclusive (no result: HT1080-NT tox, HT1080 IDH1KD tx, IL1B secr inh)
COC(=O)c1ccc(CCc2cc(O)c(Br)cc2O)cc1	IL1B secr inh -79.2, KB-3-1 tox inconclusive
COc1ccc(NC(=O)C2(C)CCN2CCOc2ccccc2)cc1OC (stereo not given)	KB-V1 MDR tox inconclusive
CN(Cc1cnc2nc(N)nc(N)c2n1)c1ccc(C(=O)NC(CCC(=O)O)C(=O)O)cc1 (stereo not given)	HT1080-NT tox 0.231µM, HT1080 IDH1KD tx 0.0065µM, KB-3-1 tox 0.0052µM, KB-V1 MDR tox inconclusive
CCC(=O)N1CCCC(C)(C(=O)Nc2ccc3scnc3c2)C1 (stereo not given)	none
Cc1cc(NC(=O)CS(=O)(=O)c2cn(Cc3cccc(Br)c3)c3ccccc23)no1	HT1080-NT tox inconclusive, HT1080 IDH1KD tx 21µM, IL1B secr inh -54
CCOC(=O)N1CCC(=NNC(=O)Cn2ccc(C(F)(F)F)n2)CC1	none
COc1ccc(NC(=O)C2(C)CCN2Cc2ccccc2OC(F)F)cc1OC (stereo not given)	KB-V1 MDR tox inconclusive
Cc1cc(=O)[nH]c2ccccc12	KB-V1 MDR tox inconclusive
CCN(Cc1ccccc1)c1ccc(N=Nc2nn(C)c(C)c2[N+](=O)[O-])cc1	KB-3-1 tox inconclusive, KB-V1 MDR tox 6.5µM
COC(=O)c1ccccc1NC(=O)Cn1c(-c2nonc2N)nc2ccccc21	HT1080-NT tox 0.708µM, HT1080 IDH1KD tx 0.316µM, KB-3-1 tox 0.631µM, KB-V1 MDR tox inconclusive
Cc1cc(C)c(NC(=O)CSCc2c(C)noc2C)c(C)c1	KB-V1 MDR tox 23µM
COc1ccc(OCC(O)COc2ccc(OC)cc2)cc1	none
O=C(N/N=C/c1ccccc1Cl)c1n[nH]c2c1CCCC2	KB-3-1 tox inconclusive
COc1ccc(-c2cc(C(F)F)n3ncc(C(=O)NCC4CCCO4)c3n2)cc1 (stereo not given)	HT1080-NT tox inconclusive, HT1080 IDH1KD tx inconclusive
O=S(=O)(c1ccccc1)N(CC1CO1)c1cccc2ccccc12 (stereo not given)	HT1080 IDH1KD tx inconclusive, IL1B secr inh -69
Cc1ccc([C@H]2C(C#N)=C(N)Oc3cc(C)oc(=O)c32)o1	HT1080-NT tox inconclusive, IL1B secr inh -106.2
CCOc1ccccc1/C=C(\C#N)C(=O)NC1CC1	KB-V1 MDR tox inconclusive
Cc1cc(C(=O)Nc2c(F)c(F)c(F)c(F)c2F)n(-c2ccccc2)n1	KB-V1 MDR tox inconclusive
CCc1ccccc1OCC(=O)NC1CCCC1	KB-V1 MDR tox 13µM
CCC(Sc1nc2n[nH]c(C)c2c(=N)n1-c1ccc(Br)cc1)C(=O)N(CC)CC (stereo not given)	KB-V1 MDR tox inconclusive (no result: HT1080-NT tox, HT1080 IDH1KD tx, IL1B secr inh)
CCCOc1ccc(C2c3c(oc4ccccc4c3=O)C(=O)N2c2nc(C)c(C(=O)OCC)s2)cc1 (stereo not given)	none (no result: HT1080-NT tox, HT1080 IDH1KD tx, IL1B secr inh)
COc1ccc(S(=O)(=O)Nc2ccc(NC(C)=O)cc2)cc1Br	none
CC(=O)c1cccc(NS(=O)(=O)c2cc(-c3onc(C)c3C)ccc2C)c1	KB-3-1 tox 15µM, KB-V1 MDR tox inconclusive (no result: HT1080-NT tox, HT1080 IDH1KD tx, IL1B secr inh)
O=C1/C(=C/c2cccc([N+](=O)[O-])c2)CCc2ccccc21	HT1080-NT tox inconclusive, HT1080 IDH1KD tx inconclusive, IL1B secr inh -121, KB-3-1 tox inconclusive, KB-V1 MDR tox 16µM

Source: PubChem (National Center for Advancing Translational Sciences (NCATS))
